Laboratory results from PubChem BioAssay AID1159580 (chemical genetic matrix, 2015).
Screen size: about 5,500 compounds; about 2,000 (36%) were called active. Another 18% or so got no clear call; they are omitted. No stated cut-off is given here; in the data, active means normalized growth mostly below about 0.91 (no sharp cut-off); inconclusive means no clear call, values can overlap the other calls; inactive means mostly above about 0.92. This is one part of the list.

Assay: chemical genetic growth profiling, strain panel (AID 1159580);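 further: tested at 20 µM; growth read once vehicle control cultures reached saturation at 30 °C; 1 = growth at the plate median or of vehicle wells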
Settings: S. cerevisiae deletion strains, growth OD
[1] = locus YAR019C, strain CDC15, stronger effect = lower value
[2] = locus YBL105C, strain PKC1, stronger effect = lower value
[3] = locus YBR135W, strain CKS1, stronger effect = lower value
[4] = locus YBR136W, strain MEC1, stronger effect = lower value
[5] = locus YBR160W, strain CDC28, stronger effect = lower value
[6] = locus YDL017W, strain CDC7, stronger effect = lower value
[7] = locus YDL028C, strain MPS1, stronger effect = lower value
[8] = locus YDL101C, strain DUN1, stronger effect = lower value
[9] = locus YDL108W, strain KIN28, stronger effect = lower value
[10] = locus YDL132W, strain cdc53, stronger effect = lower value
[11] = locus YDL214C, strain PRR2, stronger effect = lower value
[12] = locus YDR052C, strain DBF4, stronger effect = lower value
[13] = locus YDR054C, strain cdc34, stronger effect = lower value
[14] = locus YDR226W, strain ADK1, stronger effect = lower value
[15] = locus YDR477W, strain SNF1, stronger effect = lower value
[16] = locus YER123W, strain YCK3, stronger effect = lower value
[17] = locus YER133W, strain GLC7, stronger effect = lower value
[18] = locus YFL009W, strain cdc4, stronger effect = lower value
[19] = locus YFL029C, strain CAK1, stronger effect = lower value
[20] = locus YFR003C, strain YPI1, stronger effect = lower value
[21] = locus YFR019W, strain FAB1, stronger effect = lower value
[22] = locus YFR028C, strain CDC14, stronger effect = lower value
[23] = locus YGR040W, strain KSS1, stronger effect = lower value
[24] = locus YGR052W, strain FMP48, stronger effect = lower value
[25] = locus YGR092W, strain DBF2, stronger effect = lower value
[26] = locus YHR030C, strain SLT2, stronger effect = lower value
[27] = locus YHR079C, strain IRE1, stronger effect = lower value
[28] = locus YHR082C, strain KSP1, stronger effect = lower value
[29] = locus YHR205W, strain SCH9, stronger effect = lower value
[30] = locus YIL147C, strain SLN1, stronger effect = lower value
[31] = locus YJL095W, strain BCK1, stronger effect = lower value
[32] = locus YJL128C, strain PBS2, stronger effect = lower value
[33] = locus YJL157C, strain FAR1, stronger effect = lower value
[34] = locus YJR016C, strain ILV3, stronger effect = lower value
[35] = locus YJR066W, strain TOR1 (second series), stronger effect = lower value
[36] = locus YJR066W, strain TOR1, stronger effect = lower value
[37] = locus YKL048C, strain ELM1, stronger effect = lower value
[38] = locus YKL067W, strain YNK1, stronger effect = lower value
[39] = locus YKL101W, strain HSL1, stronger effect = lower value
[40] = locus YKL193C, strain SDS22, stronger effect = lower value
[41] = locus YKL203C, strain TOR2, stronger effect = lower value
[42] = locus YLR113W, strain HOG1, stronger effect = lower value
[43] = locus YLR133W, strain CKI1, stronger effect = lower value
[44] = locus YLR403W, strain SFP1, stronger effect = lower value
[45] = locus YML070W, strain DAK1, stronger effect = lower value
[46] = locus YMR001C, strain CDC5, stronger effect = lower value
[47] = locus YMR205C, strain PFK2 (second series), stronger effect = lower value
[48] = locus YMR277W, strain FCP1, stronger effect = lower value
[49] = locus YNL006W, strain LST8, stronger effect = lower value
[50] = locus YNL020C, strain ARK1, stronger effect = lower value
[51] = locus YNL161W, strain CBK1, stronger effect = lower value
[52] = locus YNL183C, strain NPR1, stronger effect = lower value
[53] = locus YNL207W, strain RIO2, stronger effect = lower value
[54] = locus YNL222W, strain SSU72, stronger effect = lower value
[55] = locus YNL307C, strain MCK1 (second series), stronger effect = lower value
[56] = locus YOL078W, strain AVO1, stronger effect = lower value
[57] = locus YOL136C, strain PFK27, stronger effect = lower value
[58] = locus YOR061W, strain CKA2, stronger effect = lower value
[59] = locus YOR119C, strain RIO1, stronger effect = lower value
[60] = locus YOR231W, strain MKK1, stronger effect = lower value
[61] = locus YOR329C, strain SCD5, stronger effect = lower value
[62] = locus YPL031C, strain PHO85, stronger effect = lower value
[63] = locus YPL153C, strain RAD53, stronger effect = lower value
[64] = locus YPL204W, strain HRR25, stronger effect = lower value
[65] = locus YPL209C, strain IPL1, stronger effect = lower value
[66] = locus YPL256C, strain CLN2, stronger effect = lower value
[67] = locus YPR025C, strain CCL1, stronger effect = lower value
[68] = locus YPR106W, strain ISR1, stronger effect = lower value
[69] = locus YPR111W, strain DBF20, stronger effect = lower value
[70] = strain NNK1, stronger effect = lower value
[71] = strain TSCII, stronger effect = lower value
[72] = locus YMR263W, strain SAP30, stronger effect = lower value
[73] = locus YNL153C, strain GIM3, stronger effect = lower value
[74] = locus YPL055C, strain LGE1, stronger effect = lower value

Measured: normalized growth

N#Cc1c(N)sc2c1CCc1ccccc1-2
active: [2] 0.897 | [6] 0.899 | [10] 0.884 | [11] 0.671 | [12] 0.905 | [14] 0.887 | [15] 0.546 | [16] 0.596 | [17] 0.499 | [20] 0.894 | [22] 0.884 | [23] 0.452 | [24] 0.508 | [26] 0.479 | [28] 0.568 | [29] 0.558 | [33] 0.605 | [34] 0.892 | [35] 0.474 | [36] 0.458 | [37] 0.798 | [38] 0.664 | [39] 0.66 | [40] 0.888 | [41] 0.489 | [42] 0.806 | [43] 0.593 | [44] 0.401 | [45] 0.642 | [46] 0.886 | [47] 0.69 | [48] 0.88 | [49] 0.903 | [50] 0.611 | [51] 0.898 | [52] 0.492 | [53] 0.867 | [55] 0.508 | [57] 0.636 | [58] 0.616 | [59] 0.506 | [62] 0.464 | [63] 0.494 | [64] 0.491 | [65] 0.888
inactive: [1] 0.896 | [3] 0.898 | [4] 0.896 | [5] 0.905 | [7] 0.898 | [8] 0.929 | [9] 0.898 | [13] 0.89 | [18] 0.903 | [19] 0.891 | [21] 0.833 | [25] 0.545 | [27] 0.593 | [30] 0.894 | [31] 0.508 | [32] 0.918 | [54] 0.897 | [56] 0.898 | [60] 0.653 | [61] 0.91 | [66] 0.97 | [67] 0.911 | [68] 0.918 | [69] 0.912 | [70] 0.915 | [71] 0.899

COc1ccc(-c2ccc(N)[n+](CCCC(=O)O)n2)cc1
inactive: locus YAL040C, strain CLN3, stronger effect = lower value 1.05 | locus YCL061C, strain MRC1 (second series), stronger effect = lower value 1 | locus YDR363W, strain ESC2, stronger effect = lower value 1.01 | locus YER002W, strain NOP16, stronger effect = lower value 0.993 | [72] 1.01 | locus YMR307W, strain GAS1, stronger effect = lower value 1.01 | [73] 1.03 | locus YNL175C, strain NOP13, stronger effect = lower value 1 | locus YNL197C, strain WHI3, stronger effect = lower value 1.01 | locus YNL224C, strain SQS1, stronger effect = lower value 1.01 | locus YOR083W, strain WHI5 (second series), stronger effect = lower value 1.02 | [74] 1.01

COc1ccc(/C(C)=N\NC2=NCCCN2)cc1
inactive: locus YAL013W, strain DEP1, stronger effect = lower value 1 | locus YBR229C, strain ROT2, stronger effect = lower value 1.01 | locus YCL061C, strain MRC1, stronger effect = lower value 1 | [8] 1.03 | locus YDR150W, strain NUM1, stronger effect = lower value 0.999 | locus YEL061C, strain CIN8, stronger effect = lower value 0.991 | locus YGR078C, strain PAC10, stronger effect = lower value 1 | [26] 0.987 | locus YHR087W, strain rtc3, stronger effect = lower value 0.993 | locus YJL187C, strain SWE1, stronger effect = lower value 1.01 | locus YJR043C, strain POL32, stronger effect = lower value 0.998 | locus YJR075W, strain HOC1, stronger effect = lower value 0.986 | locus YKL190W, strain CNB1, stronger effect = lower value 0.973 | locus YLR039C, strain RIC1, stronger effect = lower value 0.957 | locus YLR058C, strain SHM2 (second series), stronger effect = lower value 0.991 | locus YLR085C, strain ARP6, stronger effect = lower value 0.982 | locus YLR262C, strain YPT6, stronger effect = lower value 0.978 | locus YML094W, strain GIM5, stronger effect = lower value 1.08 | locus YMR219W, strain ESC1, stronger effect = lower value 0.997 | [72] 1 | [73] 1.01 | locus YNL298W, strain CLA4 (second series), stronger effect = lower value 0.966 | locus YNL322C, strain KRE1, stronger effect = lower value 1 | locus YNR030W, strain Alg12, stronger effect = lower value 0.993 | [74] 1.01 | locus YPL241C, strain CIN2, stronger effect = lower value 1.03 | locus YPR135W, strain CTF4, stronger effect = lower value 1.04

CCCCCc1ccc(-c2nc(SCC(C)=O)n[nH]2)cc1
inactive: [1] 0.933 | [2] 0.95 | [3] 0.959 | [4] 0.948 | [5] 0.947 | [6] 0.957 | [7] 0.932 | [8] 0.956 | [9] 0.949 | [10] 0.971 | [11] 0.835 | [12] 0.97 | [13] 0.922 | [14] 0.942 | [15] 0.773 | [16] 0.761 | [17] 0.838 | [18] 0.926 | [19] 0.938 | [20] 0.96 | [21] 0.885 | [22] 0.962 | [23] 0.748 | [24] 0.734 | [25] 0.662 | [27] 0.636 | [28] 0.825 | [29] 0.799 | [30] 0.937 | [31] 0.658 | [32] 0.846 | [33] 0.85 | [34] 0.953 | [35] 0.73 | [36] 0.721 | [38] 0.831 | [40] 0.95 | [41] 0.875 | [43] 0.86 | [44] 0.829 | [45] 0.784 | [46] 0.94 | [47] 0.864 | [48] 0.932 | [49] 0.947 | [50] 0.856 | [51] 0.958 | [52] 0.767 | [53] 0.947 | [54] 0.948 | [55] 0.826 | [56] 0.963 | [57] 0.82 | [58] 0.8 | [59] 0.779 | [60] 0.661 | [61] 0.949 | [62] 0.749 | [63] 0.688 | [64] 0.702 | [65] 0.96 | [67] 0.954 | [68] 0.928 | [69] 0.913 | [70] 0.934 | [71] 0.936
active: [26] 0.565 | [37] 0.688 | [39] 0.714 | [42] 0.585 | [66] 0.6
